Screening data from PubChem.
A selection: hits, their analogues and other compounds. The true share with any hit is near 1.4%.
AmpC inh no detg – inhibitors of E. coli AmpC beta-lactamase without detergent. AID 485341. P00811. 330,000 compounds, 0.52% hits. Potency, µM (titrated, usually from 57.1 µM), usual class: inhibitors. AmpC nitrocefin hydrolysis, absorbance 480 nm, 0.0001% Triton; also: nearly all actives have a fitted effect of over 20% in size
Target sequence (P00811 whole entry, looked up): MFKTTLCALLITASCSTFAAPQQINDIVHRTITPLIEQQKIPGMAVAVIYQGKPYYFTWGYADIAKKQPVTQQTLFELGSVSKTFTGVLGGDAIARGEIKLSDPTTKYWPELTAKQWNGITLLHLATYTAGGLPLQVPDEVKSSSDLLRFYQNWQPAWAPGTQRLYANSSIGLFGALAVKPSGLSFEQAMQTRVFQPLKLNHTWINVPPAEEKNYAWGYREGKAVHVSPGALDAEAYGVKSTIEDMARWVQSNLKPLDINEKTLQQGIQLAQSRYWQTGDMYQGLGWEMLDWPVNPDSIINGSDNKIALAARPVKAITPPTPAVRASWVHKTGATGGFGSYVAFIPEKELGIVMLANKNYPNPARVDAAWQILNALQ
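20 mM phosphate pH 7.0 + 0.01% (detergent screen) or 0.0001% Triton X-100; 5.3 nM AmpC reagent; cpd preinc 15 min RT; nitrocefin (800 uM stock) to start; A480 q20 s × 4 min; Activity was normalised to no-enzyme and no-compound control wells.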
Vaccinia Venus – vaccinia inhibition (Venus reporter); Potency, µM (top dose mostly 36.5 µM), hits mostly inhibitors; Vaccinia virus Venus reporter expression, fluorescence; 330,000 compounds, 0.46% hits; calls by dose curve; tested in A549 cells; also: nearly all actives have a fitted effect of over 30% in size
SARS PLpro yeast – SARS-CoV PLP inhibition in yeast; S. cerevisiae expressing SARS-CoV PLpro, growth rescue; Potency, µM (top dose mostly 32.9 µM), hits mostly activators; 330,000 compounds, 0.19% hits; AID 485353; calls by dose curve; also: nearly all actives have a fitted effect of over 55% in size
AMA1-RON2 inh – inhibitors of Plasmodium falciparum AMA1-RON2 interaction; AlphaScreen AMA1-biotinylated RON2 peptide binding; Potency, µM (titrated, usually from 58.2 µM), hits mostly inhibitors; 360,000 compounds, 0.2% hits; AID 720542; also: nearly all actives have a fitted effect of over 45% in size
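AMA1 (3D7) with his tag at 25 nM final met compounds first, then biotinylated RON2 peptide at 25 nM; detection used donor plus acceptor beads, 10 µg/mL apiece, read by AlphaScreen after 30 min at room temperature.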
VACV mCherry inh – inhibitors of vaccinia virus infection (mCherry reporter signal). Potency, µM (series often up to 36.5 µM), actives largely listed as inhibitors. AID 720579. 310,000 compounds, 0.63% hits. Vaccinia virus mCherry reporter infection, fluorescence; calls by dose curve; tested in A549 cells; also: nearly all actives have a fitted effect of over 35% in size
AmpC detergent – AmpC beta-lactamase inhibition with detergent present. AID 485294. Potency, µM (titrated, usually from 114 µM), actives largely listed as inhibitors. 370,000 compounds, 0.041% hits. P00811. AmpC hydrolysis of nitrocefin, absorbance 480 nm, 0.01% Triton; also: nearly all actives have a fitted effect of over 25% in size
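20 mM phosphate pH 7.0 + 0.01% (detergent screen) or 0.0001% Triton X-100; 5.3 nM AmpC reagent; cpd preinc 15 min RT; nitrocefin (800 uM stock) to start; A480 q20 s × 4 min; Activity was normalised to no-enzyme and no-compound control wells.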
Numbers stand for hits; 0 = inactive; ? = inconclusive; - = no result given; ! = not confirmed by another sample; [ ] = remark or other dose. Unless noted, calls follow the shape of the dose curve; as a rule, active = well fitted curve in the direction sought with a large enough effect; inconclusive = small, poorly fitted or top-dose-only effect, or another doubt; inactive = no such curve, though single readings can be large; an effect the other way counts as inactive or inconclusive.

SMILES	AmpC inh no detg	Vaccinia Venus	SARS PLpro yeast	AMA1-RON2 inh	VACV mCherry inh	AmpC detergent
C[C@H]1O[C@@H](OC2CC[C@]3(C=O)[C@H]4CC[C@]5(C)[C@@H](C6=CC(=O)OC6)CC[C@]5(O)[C@@H]4CC[C@]3(O)C2)CC2OC(C)(C)OC21 (stereo partly drawn)	0	0.282µM	0	0	?	0
CC(=O)Nc1ccc(/C=C/c2ccccn2)cc1	-	0	-	-	0	-
CN(/N=C/c1ccc([N+](=O)[O-])o1)c1ccccc1	0	0	0	12.6µM	0	0
Cc1ccc(C)c(NC(=S)NCc2ccc3[nH]c4c(c3c2)CCCC4)c1	35µM	0	0	0	0	0
O=C(CSc1nnc(SCc2cccc3ccccc23)s1)N/N=C/C=C/c1ccccc1[N+](=O)[O-]	14µM	0	0	0[2.32 µM]	0	0
CSc1ccc(/C=C/C(=O)c2ccc(O)cc2)cc1	0	?	0	0	11.2µM	0
Cc1ccn2cc(-c3ccc(O)c(O)c3)nc2c1	0	0	0	2.5µM	0	0
CN(C)C(=O)CN(c1ccc(F)c(Cl)c1)S(C)(=O)=O	0	0	0	0	0	0
C=CCN=c1scc(-c2ccccc2)n1/N=C/c1ccccn1	0	0	0	?	2.2µM	0
Cn1c(C(=O)NCc2ccccc2)cc2oc3ccccc3c21	0	0	0	0	5.01µM	0
O=[N+]([O-])c1ccccc1Nc1c2ccccc2nc2ccccc12	0	0	0	0	?	0
Cn1c(C(=O)NCc2cccs2)cc2oc3ccccc3c21	0	0	0	0	10µM	?
COC(=O)c1ccc(CN2CCOc3ccc(C(O)c4cccnc4)cc3C2)cc1 (stereo not drawn)	-	0	-	-	0	-
CC(C)(C)C(=O)Cn1c(=N)n(Cc2ccccc2)c2ccccc21	0	?	0	0	8.91µM	0
CCc1cccc(NC(=O)c2ccc3c(=O)n4nc(Nc5ccccc5OC)sc4nc3c2)c1	-	4µM	-	-	4µM	0
COc1ccc(CN2CCC(n3cc(C(=O)N4CCCC4)nn3)CC2)c(OC)c1C	-	0	-	-	0	-
Cc1ccc(Nc2nc(NCc3ccco3)nc3nccnc23)cc1C	-	0	-	-	0	-
COc1ccc2c(c1)CCc1cnc(-n3ncc(C(=O)N4CCN(CCO)CC4)c3C3CC3)nc1-2	-	0	-	-	0	-
CC[C@H]1OC(=O)C[C@@H](O)[C@H](C)[C@@H](O[C@@H]2O[C@H](C)[C@@H](O)[C@H](N(C)C)[C@H]2O)[C@@H](CCN2C[C@H](C)C[C@H](C)C2)C[C@@H](C)C(=O)/C=C/C(C)=C/[C@@H]1CO[C@@H]1O[C@H](C)[C@@H](O)[C@@H](OC)[C@H]1OC	-	0	-	-	0	-
Cc1cc(NCc2ccncc2)ccc1Br	0	-	0	25µM	-	0
CCCC(=O)N1CCN(c2ccc(NC(=O)c3cc4ccccc4o3)cc2Cl)CC1	0	10µM	0	0	-	?
CCOC(=O)c1cccc(NC2c3ccccc3C(=O)N2Cc2ccco2)c1 (stereo not drawn)	0.89µM	0	0	0	?	?
CN=c1sc2c(n1C)C(=O)c1ccccc1C2=O	-	3.98µM	-	0	2.82µM	-
Cc1nc([N+](=O)[O-])c(Br)n1Cc1ccccc1	0	-	0	0	-	0
COc1cc(=O)n2c(c1C(=O)NCc1ccco1)CCN(Cc1ccc(F)cc1Cl)CC2	-	0	-	-	0	-
SMILES	AmpC inh no detg	Vaccinia Venus	SARS PLpro yeast	AMA1-RON2 inh	VACV mCherry inh	AmpC detergent
C[C@@H]1[C@@H](Sc2ccccc2)CC(=O)O[C@@H]1c1ccc(-c2ccccc2)cc1	-	2.5µM	-	0	?	-
O=C(Nc1cccc(C(=O)Nc2ccc(Br)cc2)c1)c1ccccc1	32µM	-	0	0	-	0
CCCCC(CC)COP(=O)(OCC(CC)CCCC)OCC(CC)CCCC (stereo not drawn)	0	?	0	0	2.5µM	0
O=C(Nc1nnc2n1CCS2)c1cc(C(F)(F)F)cc(C(F)(F)F)c1	-	0	-	-	0	0
O=C1CCC[C@@H]2CC(Nc3ccccc3)C[C@@H]3CCN1[C@H]23 (stereo partly drawn)	-	0	-	-	0	-
O=[N+]([O-])c1cc(S(=O)(=O)c2ccc(N3CCCCC3)c([N+](=O)[O-])c2)ccc1N1CCCCC1	10µM	0	0	0	0	0
O=[N+]([O-])c1ccc(N/N=C/c2cccc(O)c2O)cc1	18µM	0	0	0	0	0
CCOc1ccc(C(=O)C(CCC(CN(C)C)C(=O)c2ccc(OCC)cc2)CN(C)C)cc1 (stereo not drawn)	0	-	0	0	-	0
CCn1c(=O)cc(OCC(=O)Nc2nc(C)cs2)c2ccccc21	50.1µM	0	0	0	0	0
CCN1C(Br)=CCc2ccccc21	-	0	-	-	0	-
CCCOc1ccc(OCCSc2nnc(N)s2)cc1	0	0	0	0	-	0
CC(C)(C)c1cc(C=C(C#N)C#N)cc(C(C)(C)C)c1O	0	?	-	0	1µM!	?
CCCS(=O)(=O)NCc1c(C)ncc2c1CCN(C(=O)c1cccc(Cl)c1F)C2	-	0	-	-	0	-
Cc1nc(Sc2nnnn2-c2ccccc2)c(C#N)c(C)c1C	0	0	0	0	0	?
CCCNC(=O)c1ccc2c(=O)c(O)c(-c3ccc(F)cc3)[nH]c2c1	0	?	13µM	0	?	0
COc1cccc(NC(=O)C2CC(=O)N(c3ccc(Br)cc3)C2)c1 (stereo not drawn)	-	0	-	-	0	0
O=C(Nc1ccc2nc3ccccc3nc2c1)c1ccccc1	0	?	0	0	10µM	?
CCN1CCN(c2ccc(NC(=O)c3ccc([N+](=O)[O-])o3)cc2Cl)CC1	0	?	0	0	11µM	0
CCCCn1cnc2c(=O)[nH]c(N)nc21	-	0	-	-	0	-
CCOc1cccc(C(=O)Nc2ccc(NC(=O)c3cc4ccccc4o3)c(OC)c2)c1	0	0	0	0	0	?
COC(=O)c1cc2c(n1S(=O)(=O)c1ccc(C)cc1)C(=O)C(=O)c1[nH]cc(C(=O)OCc3ccccc3)c1-2	-	2.5µM	-	0	2.2µM	-
COCCCN(Cc1ccco1)C(=O)c1cc2c(s1)-c1ccccc1OC2	-	0	-	-	0	0
CN1CC2(Cc3c1ccc1ccccc31)C(=O)OC(C)(C)OC2=O	0	6.3µM	0	0	4µM	0
COc1cccc(Cc2nc3cccnc3n2C2CCN(C(=O)c3n[nH]c4c3CCCC4)CC2)c1	-	0	-	-	0	-
COc1cccc(-c2cc(C(=O)Nc3cnn(Cc4ccc(Cl)cc4Cl)c3)no2)c1	-	11µM	-	-	?	0
Cc1ncc2c(c1CNC(=O)c1cncs1)CCN(C(=O)c1ccsc1)C2	-	0	-	-	0	-
O=C(NCC1CCN(Cc2ccc(F)cc2)CC1)c1cc2ccc3cccnc3c2[nH]1	-	?	-	-	0	0
